# Laboratory results taken from PubChem BioAssay AID1722 (National Center for Advancing Translational Sciences (NCATS), 2009).
# Out of some 290,000 compounds screened, fewer than 10 were called active. Calls come from the whole dose curve. Not all results are given here.
# Biological target: Pyruvate kinase (Leishmania mexicana) (UniProt Q27686)
# Assay: qHTS Assay for Activators of Leishmania Mexicana Pyruvate Kinase (LmPK)
# Conditions: purified LmPK, Kinase-Glo ATP luminescence, 1 h; series mostly up to 57.5 µM
# Excerpt: NIH Chemical Genomics Center [NCGC] Malcolm Walkinshaw, Hugh Morgan, Linda Gilmore University of Edinburgh, UK MLPCN Grant: 1 R03 MH085697-01 NCGC Assay Overview: Pyruvate kinase (L. Mexicana) (LmPK) enzyme was supplied as a highly purified (>95% pure) sulphate-free preparation from University of Edinburgh, UK and assayed for its ability to generate ATP from ADP using phosphoenolpyruvate (PEP) as a substrate. ATP generation was detected in a coupled reaction by luciferase-mediated luminescence, an ATP-dependent process. Pyruvate kinase substrates, PEP and ADP, were present in the assay at Km and approximately 10-fold below Km respectively. The enzyme was assayed at an intermediate level of activity to screen for both inhibitors and activators.
# NCGC Assay Protocol Summary: Three uL of enzyme mix (kept on ice) in assay buffer (50 mM Imidazole pH7.2, 50 mM KCl, 7 mM MgCl2, 0.01% Tween 20, 0.05% BSA) containing PEP (0.5 mM final concentration) and LmPK (0.1 nM final concentration) was dispensed into white solid bottom 1,536 well microtiter plates. 23 nL of compound were delivered by a pin tool and 1 uL of ADP mix in assay buffer (r.t; 0.1 mM final ADP concentration) was added. Plates were incubated at room temperature for 1 hour. Two uL of detection mix (Kinase-Glo, Promega; at 4 degree Celsius protected from light) was added and luminescence read by a ViewLux (Perkin Elmer) at 1 second exposure/plate. Data were normalized to the uninhibited and AC100 inhibition (no enzyme). To monitor activation, the first column contained a five-fold concentration of LmPK (0.5 nM).
# Sequence of Pyruvate kinase (Leishmania mexicana) (Q27686 whole entry, looked up): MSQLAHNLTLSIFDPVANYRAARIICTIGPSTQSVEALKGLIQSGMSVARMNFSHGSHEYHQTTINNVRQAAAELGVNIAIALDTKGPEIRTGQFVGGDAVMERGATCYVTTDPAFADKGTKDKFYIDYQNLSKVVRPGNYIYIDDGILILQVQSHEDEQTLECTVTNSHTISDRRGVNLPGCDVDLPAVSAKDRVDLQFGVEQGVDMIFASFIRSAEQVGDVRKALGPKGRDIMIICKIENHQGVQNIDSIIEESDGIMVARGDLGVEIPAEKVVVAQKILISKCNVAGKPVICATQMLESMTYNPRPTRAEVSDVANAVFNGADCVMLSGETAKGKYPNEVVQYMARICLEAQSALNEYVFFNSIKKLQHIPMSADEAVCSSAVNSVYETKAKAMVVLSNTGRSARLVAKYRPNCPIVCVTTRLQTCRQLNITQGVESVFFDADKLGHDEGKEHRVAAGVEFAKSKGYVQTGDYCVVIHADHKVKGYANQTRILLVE
row,SMILES,outcome
1,COc1ccc(C(=O)NC(=S)N2CCCCC2c2cccnc2)cc1OC (stereo unspecified),inactive
2,CN(C)N=Nc1ccc2nc[nH]c2c1,inactive
3,CC(=O)Nc1ccc(/C=C/C(=O)c2ccccc2)cc1,inactive
4,COc1ccccc1OCc1nc2ccccc2s1,inactive
5,Oc1ccccc1/C=N/n1c(-c2cccs2)n[nH]c1=S,inactive
6,O=C(Oc1ccc(-c2nc(-c3ccccn3)no2)cc1)c1ccccc1,inactive
7,O=c1[nH]c2ccccc2n2c(-c3ccccc3)nnc12,inactive
8,O=[N+]([O-])c1ccc2oc(-c3cccc(O)c3)nc2c1,inactive
9,S=c1[nH]nc2c3c4c(sc3ncn12)CCCC4,inactive
10,CCOC(=O)c1sc(NC(=O)c2ccncc2)nc1C,inactive
11,Cn1c(-c2ccco2)nc2cc3ccccc3cc21,inactive
12,O=c1[nH]c(CCl)nc2cc(-c3ccc(Cl)cc3)sc12,inactive
13,O=C(Nc1ccc(C(=O)O)c(O)c1)c1ccccc1,inactive
14,CC(=O)N(C1=C(Cl)C(=O)c2ccccc2C1=O)c1ccc(C(=O)O)cc1,inactive
15,O=c1c2c(nc3n1CCCCC3)sc1c(O)cccc12,inactive
16,Cc1cc(NC(=O)Nc2ccccc2[N+](=O)[O-])no1,inactive
17,COc1ccc(-c2cn3ccsc3n2)cc1,inactive
18,CCC(=O)Nc1ccc(C(=O)Nc2cccc(OC)c2)cc1,inactive
19,O=c1oc2ccccc2cc1-c1cn(-c2ccccc2)c(=S)[nH]1,inactive
20,S=c1[nH]cc(-c2ccc(Cl)cc2)n1-c1ccccc1,inactive
21,Cc1ccnc(NC(=O)c2ccoc2C)c1,inactive

row,SMILES,outcome
1,CCCCSc1nnc2c(n1)OC=Nc1ccccc1-2,inactive
2,O=C(Nc1nnc(C2CC2)s1)c1ccccn1,inactive
3,COc1ccccc1N=Cc1c(O)c2ccccc2oc1=O,inactive
4,Cc1nonc1C(=O)N/N=C/c1ccc(O)cc1,inactive
5,CC(C)Oc1ccc(CCc2n[nH]c(=S)n2Cc2ccccc2)cc1,inactive
6,CCc1n[nH]c(=S)n1/N=C/c1c[nH]c2ccc(Br)cc12,inactive
7,COc1cc(OC)c(C(=O)Nc2ccc(N(C)C)cc2)cc1OC,inactive
8,CC(C)c1ccc(Nc2ncccc2C#N)cc1,inactive
9,O=C(Nc1cccc2ccccc12)c1onc2c1CCCC2,inactive
10,CN(C)c1nc(=Nc2cccc(Cl)c2)ss1,inactive
11,Oc1ccc(N=Nc2nccs2)c(O)c1,inactive
12,CCc1nnc(NS(=O)(=O)c2ccc(N=Cc3c(C)[nH]n(-c4ccc(C)cc4)c3=O)cc2)s1,inactive
13,Cc1ccc(NC(=O)c2sccc2C)cc1[N+](=O)[O-],inactive
14,Cc1cc(C(=O)COC(=O)C2CC2)c(C)n1-c1ccc(F)cc1,inactive
15,CCCCCC(=O)NC(=S)NNC(=O)c1ccc([N+](=O)[O-])cc1,inactive
16,COC(=O)c1ccc(NCC(=O)c2ccccc2)cc1,inactive
17,N/C(=N\OC(=O)c1ccc([N+](=O)[O-])cc1)c1ccccn1,inactive
18,CCOc1ccc(NC(=O)Nc2cc(C)ccc2OC)cc1,inactive
19,COc1ccccc1C(=O)Nc1ccc(NC(=O)c2ccco2)c(C)c1,inactive
20,O=c1oc2cc(O)ccc2cc1-c1ccc(F)cc1,inactive
21,CC(OC(=O)c1ccc2ccccc2n1)C(=O)c1ccccc1 (stereo unspecified),inactive

row,SMILES,outcome
1,Nc1[nH][nH]c(=O)c1N=Nc1ccc2c(c1)OCO2,inactive
2,Cc1ccc(OCc2n[nH]c(=S)n2-c2ccccc2)cc1,inactive
3,O=C(/C=C/c1ccc(N2CCOCC2)cc1)c1ccccc1,inactive
4,O=C1Nc2ccc(Br)cc2/C1=N/N=C/C1=C(N2CCOCC2)C(=C\c2ccccc2)/CC1,inactive
5,COc1ccc(C(=O)C[n+]2ccc(N)c(C)c2C)cc1,inactive
6,S=c1[nH]nc(COc2ccccc2)n1-c1ccccc1,inactive
7,COc1ccc(C(CC(=O)c2ccccc2)S(=O)(=O)c2ccccc2)cc1 (stereo unspecified),inactive
8,S=c1[nH]nc(CSCc2ccc(Cl)cc2Cl)n1-c1ccccc1,inactive
9,C(=N\Nc1ccc2ccccc2n1)/c1ccc2c(c1)OCO2,inactive
10,Cc1ccc(-n2c(-c3ccc(Cl)cc3)n[nH]c2=S)cc1,inactive
11,O=c1c(-c2ccccc2)coc2cc(O)ccc12,inactive
12,CN(C)c1ccc(Nc2c3c4c(cccc4n(C)c2=O)C(=O)c2ccccc2-3)cc1,inactive
13,COc1ccc(-c2cn(-c3ccc(OC)cc3)c(=S)[nH]2)cc1,inactive
14,O=C(CSC(=S)N1CCOCC1)c1ccccc1,inactive
15,CSc1ccc(/C=N/NC(=O)c2cccc(Cl)c2)cc1,inactive
16,COc1ccc(-c2nc(-c3ccccc3)no2)c(OC)c1,inactive
17,Cc1cccc(NC(=O)/C=C/c2ccc3c(c2)OCO3)n1,inactive
18,O=C(Nc1ccc(Cl)cn1)c1ccc2c(c1)OCCO2,inactive
19,Cc1c(Cl)cccc1NC(=O)Nc1ccc(C(=O)N2CCCC2)cc1,inactive
20,Cc1cccc(/C(N)=N/OC(=O)c2ccccc2Cl)c1,inactive
21,CN=C1C=C/C(=N/N=c2\ccn(O)cc2C)C=C1C,inactive

row,SMILES,outcome
1,COc1cccc(/C=C/c2ccc3ccccc3n2)c1OC(C)=O,inactive
2,Cc1n[nH]c(=O)nc1N/N=C/c1cccs1,inactive
3,COc1ccc(-n2c(-c3ccc(OC)c(OC)c3)n[nH]c2=S)cc1,inactive
4,c1csc(-c2nc(-c3ccncc3)no2)c1,inactive
5,Cc1ccn2cc(-c3nonc3C)cc2c1,inactive
6,COc1cc(SC)ccc1C(=O)Nc1nc(C)cs1,inactive
7,O=c1c2ccccc2cnn1Cc1n[nH]c(=S)n1-c1ccccc1F,inactive
8,O=C(/C=C/c1ccccc1)c1ccccc1O,inactive
9,Cc1nc(-c2ccc(NC(=O)c3cccs3)cc2)cs1,inactive
10,CCN(CC)c1ccc2oc(=O)c(C)nc2c1,inactive
11,S=c1[nH]ccn1-c1ccc(Cl)cc1,inactive
12,N=c1oc2ccccc2cc1C(=O)N/N=C/c1ccccc1,inactive
13,COc1cccc(C(=O)Nc2ccc(N3CCCC3)cc2)c1,inactive
14,COc1ccc(C(=O)Nc2ccccc2C(=O)N/N=C/c2ccccc2OC)cc1,inactive
15,O=C(O)/C=C/C(=O)NNc1ccc([N+](=O)[O-])cc1,inactive
16,Clc1ccc2nc(CSc3ccccc3)cn2c1,inactive
17,C/C(=N\NC(=O)OC(C)(C)C)c1ccc[nH]1,inactive
18,Cn1c(-c2sc3cc(C(F)(F)F)cnc3c2-c2ccccc2)n[nH]c1=S,inactive
